Where “and” joins values, the source holds several entries; their conditions need not be identical. Identical values can stand only once. About 4,500 (2.2%) of roughly 200,000 compounds were called active. Another 12% or so got no clear call; they are omitted. The call rests on the fitted dose curve; in most records, active means well fitted inhibition curve with a large enough effect; inconclusive means small, poorly fitted or top-dose-only effect, or effect the other way; inactive means flat fitted curve, though single readings scatter. The full list was thinned out, with actives kept by preference. A structure can be active in one record and inactive in another.
Molecular target: Cruzipain (Trypanosoma cruzi) (UniProt P25779)
Experiment: qHTS Assay for Promiscuous and Specific Inhibitors of Cruzain (without detergent); further: nearly all actives have a fitted effect of over 40% in size;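 on max response, negative = inhibition: plate controls were enzyme without inhibitor for no effect and buffer without enzyme for full effect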
Conditions: purified cruzain, Z-FR-AMC fluorescence, no detergent
How it was run: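 Purified cruzain at 1.5 nM, pre-incubated 15 min with compound at room temperature in 100 mM sodium acetate pH 5.5, 5 mM DTT, 0.00005% Triton X-100. Reaction started with 2 uM Z-FR-AMC; AMC fluorescence increase over 60 s gives rate.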
Potency means the concentration at half of the fitted maximal effect.

Chain of Cruzipain (Trypanosoma cruzi) (P25779 123-467 limits assumed): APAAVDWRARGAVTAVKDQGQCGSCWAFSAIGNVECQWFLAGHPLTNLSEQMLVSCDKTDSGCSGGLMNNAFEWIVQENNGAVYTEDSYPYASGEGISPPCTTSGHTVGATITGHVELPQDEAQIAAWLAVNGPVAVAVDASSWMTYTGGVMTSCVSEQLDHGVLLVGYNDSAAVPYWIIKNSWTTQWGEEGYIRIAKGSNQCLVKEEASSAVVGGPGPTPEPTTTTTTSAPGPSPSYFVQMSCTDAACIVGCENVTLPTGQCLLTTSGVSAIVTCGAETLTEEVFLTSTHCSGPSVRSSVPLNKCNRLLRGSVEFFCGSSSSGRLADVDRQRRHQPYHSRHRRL

SMILES	max response, negative = inhibition	Potency
Cc1ccc(NC(=S)NC(=O)/C=C/c2ccc(Cl)cc2)cc1	–	10 µM (active)
CCC1=Nc2cc(C(=O)NCC(C)c3ccccc3)ccc2Sc2ccc(C)cc21 (configuration not stated)	–	12.6 µM (active)
COc1ccccc1CNC(=O)NCc1noc2ccc(C)cc12	-3.84% (inactive)	–
CCOc1ccc2nc(Cl)c(C3CC(c4ccccc4)=NN3C(=O)c3cccs3)cc2c1 (configuration not stated)	–	7.94 µM (active)
NC(=O)CSc1nc2c(oc3ccccc32)c(=O)n1Cc1ccccc1	1.12% (inactive)	–
COC(=O)c1ccc(C2C(C(=O)Nc3ccccc3)=C(C)Nc3nc4ccccc4n32)cc1 (configuration not stated)	-6.78% (inactive)	–
O=C(CSc1ncc(-c2ccccc2)[nH]1)Nc1ccc(F)cc1F	8.99% (inactive)	–
Cc1ccc(Nc2c(-c3ccc(Cl)cc3)nc3sccn23)c(C)c1	–	31.6 µM (active)
Cc1ccc(CNC(=O)Cn2c(=O)ccc3cc(S(=O)(=O)N4CCCC4)ccc32)cc1	-9.4% (inactive)	–
Cc1ccc2nc(COc3ccccc3NC(=O)Nc3ccc(F)c(Cl)c3)cc(=O)n2c1	4.26% (inactive)	–
O=C(Nc1nc(-c2ccncc2)cs1)C1COc2ccccc2O1 (configuration not stated)	-4.88% (inactive)	–
COC(=O)c1c(-c2cccs2)csc1NC(=O)CSc1ncnc2sc(C)c(C)c12	–	6.31 µM (active)
Oc1c(Cl)cc(Cl)c(Cl)c1Cc1c(O)c(Cl)cc(Cl)c1Cl	-18.2% (inactive)	31.6 µM (active) and 25.1 µM (active)
Cc1nnc(SCC(=O)N2c3ccccc3C(C)(c3ccc(Cl)cc3)CC2(C)C)s1 (configuration not stated)	-0.125% (inactive)	–
Cc1nnc(N2CCCC(C(=O)NCCN(C)C)C2)c2nn(-c3ccccc3)c(C)c12 (configuration not stated)	-14.7% (inactive)	–
Cc1c(Br)c([N+](=O)[O-])nn1CC(=O)Nc1sc2c(c1C(=O)OC(C)C)CCC(C)C2 (configuration not stated)	–	15.8 µM (active)
CCOc1ccc(C(=O)N2CCN(CCc3ccccn3)CC2)cc1	-2.86% (inactive)	–
O=C(NCCOc1ccccc1)c1ccccc1	-3.94% (inactive)	–
CN1CCN(C2(CNC(=O)COc3ccc(C(C)(C)C)cc3)CCCCC2)CC1	-0.272% (inactive)	–
Cc1oc2ncnc(N3CCOCC3)c2c1C(=O)NCCc1ccccc1	3.49% (inactive)	–
CC(C)Nc1nnc(SCC(=O)c2c[nH]c3ccccc23)s1	-13.7% (inactive)	–
c1ccc2c(c1)-c1ccccc1C2N1CC2CCC(CC2)C1	1.3% (inactive)	–
O=C1CN(C(=O)Nc2ccccc2C(F)(F)F)C(c2ccccc2)c2c(sc3c2CCCC3)N1 (configuration not stated)	-8.71% (inactive)	–
COc1ccc(S(=O)(=O)NCc2cccn2Cc2cccc(C)c2)cc1Cl	6.08% (inactive)	–
CCc1ccccc1OCCSc1nc(-c2cccs2)nc2cc(=O)[nH]n12	–	3.16 µM (active)
Cc1cccc(-n2c(C)cc(/C=N/NC(N)=S)c2C)c1	-26.1% (inactive)	–
O=C(CNC(=O)c1ccco1)OCC(=O)c1ccccc1	-5.08% (inactive)	–
COCCNC(=O)CCCN1C(=O)c2ccccc2Sc2ncccc21	15.3% (inactive)	–

SMILES	max response, negative = inhibition	Potency
COc1ccc(-n2nc(C(=O)NCCc3ccc(Cl)cc3)c3c4ccccc4n(C)c3c2=O)cc1Cl	-5.4% (inactive)	–
CC(=O)c1c(O)c(C)c(O)c(Cc2c(O)c3c(c(C(=O)/C=C/c4ccccc4)c2O)OC(C)(C)C=C3)c1O	24.8% (inactive)	7.94 µM (active)
CC1=CC(=C(C#N)c2nc3ccccc3s2)C=C(C)N1c1ccc(F)cc1F	–	31.6 µM (active)
COc1ccccc1OCCNc1cc(N2CCOCC2)ccc1[N+](=O)[O-]	26.2% (inactive)	–
CCOCCCNC(=O)c1ccc2nc(CCc3ccccc3)oc2c1	-6.83% (inactive)	–
Cc1nn(CC(=O)NCCc2ccccc2)c(=O)c2c1sc1ccccc12	-12% (inactive)	–
Cc1ccc2oc3c(c(=O)c2c1)C(c1ccc(O)cc1)N(Cc1ccc2c(c1)OCO2)C3=O (configuration not stated)	3.18% (inactive)	–
COc1cc(NC(=O)CCNC(=O)Cn2ccc3ccccc3c2=O)cc(OC)c1OC	-10.9% (inactive)	–
O=S(=O)(NCC(c1ccccc1)N1CCc2ccccc21)c1ccccc1 (configuration not stated)	4.54% (inactive)	–
CNC(=O)/C(=C\C=C\c1ccccc1)NC(=O)c1ccc([N+](=O)[O-])cc1	1.75% (inactive)	–
Nc1nc(SCc2ccccc2Cl)n[nH]1	3.93% (inactive)	–
C=CCNC(=O)/C(=C\c1cccc([N+](=O)[O-])c1)NC(=O)c1ccccc1	10.7% (inactive)	–
CC(=O)c1ccc(N2CCN(c3nc4c(S(=O)(=O)c5ccccc5)nnn4c4ccc(Cl)cc34)CC2)cc1	0.808% (inactive)	–
CCN(CC)S(=O)(=O)c1ccc2c(c1)c(=O)c(C(=O)N1CCN(c3cccc(Cl)c3)CC1)cn2C	15.1% (inactive)	–
Cc1ccc(C2=N/C(=C\c3ccc(OS(=O)(=O)c4ccc(C)cc4)cc3)C(=O)O2)cc1	–	20 µM (active)
Cc1ccc(C(=O)N2c3ncnn3C3(CCCCC3)[C@@H]3CCCC[C@@H]32)cc1	9.53% (inactive)	–
COc1ccc(Br)cc1C1CC(=O)Nc2c1c(C)nn2-c1nc(C)cc(C)n1 (configuration not stated)	3.34% (inactive)	–
CCCc1cc(=O)n2[nH]c(NCc3ccc(CC)cc3)nc2n1	-8.1% (inactive)	–
COc1ccc(OC)c(-n2nnc3c(sc4nc(C)c(Br)c(C)c43)c2=O)c1	15.9% (inactive)	–
Cc1ccc(Cn2c(=O)n(CCCC(=O)NCc3ccccc3Cl)c(=O)c3ccccc32)cc1	3.97% (inactive)	–
CCOc1ccccc1NC(=O)Cn1c(=O)n(Cc2ccco2)c(=O)c2sc3ccccc3c21	-0.26% (inactive)	–
Cc1nn(CC(=O)Nc2nc3ccccc3s2)c(C)c1[N+](=O)[O-]	-6.47% (inactive)	–
CCn1c(C)c(C)c2cc(C(=O)N3CCN(c4cccc(C)c4C)CC3)ccc21	-25.1% (inactive)	–
Cc1ccc(-c2nc(CS(=O)(=O)CC(=O)NCc3ccccc3Cl)c(C)o2)cc1	-2.75% (inactive)	–
CCc1ccc(NC(=O)CN2C(=O)C(c3ccccc3)=NC23CCCCCC3)cc1	-25.9% (inactive)	–
COc1ccccc1OCCCn1c(-c2ccc(Cl)cc2)nc2ccccc2c1=O	3.21% (inactive)	–
Cc1nn(C(C)C(=O)Nc2ccc(C(C)C)cc2)c(=O)c2c1sc1ccccc12 (configuration not stated)	-0.208% (inactive)	–
